An excerpt weighted towards active compounds, which were near 22% of everything screened.
CHX counter: Cycloheximide Counterscreen for Small Molecule Inhibitors of Shiga Toxin | cell reporter, cycloheximide protein synthesis inhibition counterscreen | max response, % | 300,000 compounds, 12% hits | AID 2314, 2010; in the data active = max response mostly above about 13%, no sharp cut-off; inactive = mostly below about 14%; also: read at 38.3 µM for the half of the compounds with a filed dose; 0% is about no effect
Pf growth 96h: Primary qHTS for delayed death inhibitors of the malarial parasite plastid, 96 hour incubation; P. falciparum luciferase reporter growth, 96 h; Potency, µM (highest dose often 28.7 µM), for the others: at the top dose activity change, negative = inhibition, actives largely listed as inhibitors; 320,000 compounds, 6.9% hits; AID 504834, 2011; also: potency is read from the fitted curve at half-maximal effect; % is scaled to controls: 0 for no effect and ±100 for the full control effect
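Infected RBCs, 2% Hct / 0.05% parasitemia final; luciferase-reporter P. falciparum; cpd 96 h, 37 C, 5% CO2; luciferase detection reagent; luminescence.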
Shiga toxin inh: A qHTS for Small Molecule Inhibitors of Shiga Toxin | Vero cells, Shiga toxin protein synthesis inhibition reporter | inhibition, % at 38.7 µM | 290,000 compounds, 9.2% hits | AID 2315, 2010; in the data active = inhibition mostly above about 28%, no sharp cut-off; inactive = mostly below about 43%; also: 0% is about no effect
LmPK inhibitor: qHTS Assay for Inhibitors of Leishmania Mexicana Pyruvate Kinase (LmPK). Q27686. purified LmPK, Kinase-Glo ATP luminescence, 1 h. Potency, µM (titrated, usually from 57.5 µM), for the others: top-dose activity change, negative = inhibition, hits mostly inhibitors. 290,000 compounds, 0.37% hits. AID 1721, 2009; also: potency is read from the fitted curve at half-maximal effect; % is scaled to controls: 0 for no effect and ±100 for the full control effect
Target sequence (Q27686 whole entry, looked up): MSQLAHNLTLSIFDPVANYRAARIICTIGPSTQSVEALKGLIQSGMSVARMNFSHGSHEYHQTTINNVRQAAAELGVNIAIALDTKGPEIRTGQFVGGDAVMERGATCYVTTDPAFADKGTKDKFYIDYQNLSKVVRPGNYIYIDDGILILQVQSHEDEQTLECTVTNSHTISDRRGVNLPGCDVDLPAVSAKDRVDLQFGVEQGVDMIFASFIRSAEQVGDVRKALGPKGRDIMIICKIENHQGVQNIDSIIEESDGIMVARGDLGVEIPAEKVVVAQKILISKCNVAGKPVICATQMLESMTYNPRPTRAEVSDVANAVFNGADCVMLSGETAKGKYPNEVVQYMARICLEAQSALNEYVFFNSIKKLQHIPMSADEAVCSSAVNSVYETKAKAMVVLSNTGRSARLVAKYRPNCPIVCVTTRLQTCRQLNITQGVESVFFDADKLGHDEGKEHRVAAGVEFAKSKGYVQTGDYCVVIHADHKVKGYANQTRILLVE
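ATP generated from ADP (0.1 mM) and PEP (0.5 mM) by 0.1 nM LmPK over 1 h at room temperature (pH 7.2 imidazole buffer) was detected by coupled luciferase luminescence. Values were normalized to uninhibited and no-enzyme wells.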
Pf growth 48h: Primary qHTS for delayed death inhibitors of the malarial parasite plastid, 48 hour incubation | 310,000 compounds, 5.9% hits | AID 504832, 2011 | P. falciparum luciferase growth in erythrocytes, 48 h | Potency, µM (highest dose often 28.7 µM), inactives show at the top dose activity change, negative = inhibition, usual class: inhibitors; also: potency is read from the fitted curve at half-maximal effect; % is scaled to controls: 0 for no effect and ±100 for the full control effect
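Luminescence readout; reporter = integrated firefly luciferase in P. falciparum. RBC culture at 2% hematocrit, 0.1% parasitemia final, 37 C/5% CO2; decreased signal taken as growth inhibition.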
The depositor's hits bear a star; i = inactive; ? = inconclusive; / = no result shown; [ ] = remark or other dose. Unless noted, calls follow the shape of the dose curve; as a rule, active = well fitted inhibition curve with a large enough effect; inconclusive = small, poorly fitted or top-dose-only effect, or another doubt; inactive = no such curve, though single readings can be large or run the other way.

SMILES | CHX counter | Pf growth 96h | Shiga toxin inh | LmPK inhibitor | Pf growth 48h
CCOC(=O)c1ccc(NC(=S)N2CCN(Cc3ccccc3)CC2)cc1 | 1.2 | ? | -3.1 | 1.4% | -8.7%
O=c1cc(CN2CCOCC2)c2cc(Cl)ccc2o1 | -3.0 | 1.4% | -5.9 | 4.0% | 9.4%
O=C(c1cccc(F)c1)N1CCc2ccccc21 | 4.7 | / | -9.1 | 0.9% | 14.3%
CC1CC2OC2/C=C\C=C/C(=O)Cc2c(Cl)c(O)cc(O)c2C(=O)O1 (centres undefined) | 17.0 | / | 18.1 | / | /
O=C(O)c1ccc(/C=N/Nc2cccc(C(F)(F)F)c2)cc1 | 56.4* | 55.1% | 120.4* | 2.4% | 68.8%
COc1ccccc1NC(=O)C(C)OC(=O)C1CC(=O)N(c2ccc3c(c2)OCCO3)C1 (centres undefined) | -1.1 | 62.0% | -2.2 | -7.0% | 1.3%
CC1CCN(c2ccc(C(=O)NCCc3ccccc3)cn2)CC1 | 27.3* | 19.8% | 98.9* | 0.8% | 74.9%
Cc1ccc(-c2nn(-c3ccccc3)cc2C(=O)Nc2ccc(C(=O)O)cc2)cc1 | 21.1* | ? | 47.8* | -2.8% | 85.3%
Cc1noc(C)c1COc1ccc(C(=O)OCC(=O)Nc2ccc(C(=O)N(C)C)cc2)cc1 | / | 29.2% | / | / | -12.2%
Cc1ccccc1OCC(=O)OCC(=O)Nc1ccc2c(c1)OCCO2 | / | 23.1% | / | / | -12.2%
Cc1ccc(CSc2nc3ccccc3c(=O)n2CCCC(=O)NCc2ccco2)cc1 | -0.9 | ? | -13.7 | 3.8% | ?
CCN1CCN(Cc2c(O)ccc3c2O/C(=C\C=C\c2ccccc2)C3=O)CC1 | 33.2* | ? | 64.9 | -11.8% | 1.65µM*
O=C(NNS(=O)(=O)c1cccc(Cl)c1Cl)c1cccc(S(=O)(=O)N2CCOCC2)c1 | -4.5 | 16.4% | 0.3 | -0.7% | 1.9%
COc1cc(C2C(C#N)=C(N)Oc3c2ccc2ccccc32)ccc1OCC(=O)Nc1cccc(C)c1 (centres undefined) | 3.9 | 19.7% | 21.9 | 2.6% | 11.7µM*
CC1CCCN(c2ccc(C(=O)NCc3ccccc3)cn2)C1 (centres undefined) | 31.0* | ? | 104.2* | -4.9% | 61.2%
COc1cc(C2Nc3cc(Cl)c(S(N)(=O)=O)cc3S(=O)(=O)N2)ccc1OCc1ccccc1 (centres undefined) | 54.8* | / | 128.1* | -21.4% | 17.8%
O=C(Nc1ccc2c(c1)nc1n2CCSC1)c1ccco1 | 12.5 | 9.5% | 34.2 | -28.3% | 152.5%
O=C(Nc1ccc(N2CCOCC2)cc1N1CCOCC1)c1ccc(Br)cc1 | -0.2 | 34.7% | -3.6 | 0.0% | ?
COc1ccc2cc3cc(C(=O)NCCN4CCc5ccccc5C4)sc3nc2c1 | 21.4* | 2.62µM* | 46.6* | -0.2% | ?
COC(=O)Cn1c(=NC(=O)c2sc3ccccc3c2Cl)sc2cc(S(N)(=O)=O)ccc21 | -0.7 | 36.8% | -2.0 | -1.2% | 2.0%
CC1(C)CC(=O)C2=C(C1)N(c1ccccc1)C(=O)C2(O)C(F)(F)F (centres undefined) | -2.1 | 3.9% | -8.4 | 1.9% | -11.2%
COc1ccnc(CS(=O)c2nc3ccc(OC(F)F)cc3[nH]2)c1OC (centres undefined) | / | -8.7% | / | / | -7.3%
O=C(Nc1ccccc1)Nc1nnc(Cc2ccc([N+](=O)[O-])cc2)s1 | 13.7 | 11.5% | 6.7 | 3.4% | ?
Cc1ccc(NC2=C(N3CCCCC3)C(=O)c3ccccc3C2=O)cc1 | 49.6* | 0.0738µM* | 106.8* | -8.9% | 0.165µM*
COc1nc2c(c(-c3cc(Br)cs3)c1C#N)Cc1ccccc1-2 | -3.4 | -29.1% | -8.0 | 9.9% | 169.9%
SMILES | CHX counter | Pf growth 96h | Shiga toxin inh | LmPK inhibitor | Pf growth 48h
OC(CNCc1ccccc1F)(c1ccc(F)cc1)c1ccc(F)cc1 | 13.6 | ? | 23.2 | -1.2% | ?
Cc1ccc(NC(=O)Cn2c(O)c(N=NC(=O)c3cc4ccccc4cc3O)c3ccccc32)cc1 | 9.0 | -28.5% | -4.0 | -0.4% | 26.4%
C=CCn1c(SCC(=O)N2CCc3ccccc3C2)nc2ccccc2c1=O | 4.6 | -8.5% | -15.1 | 0.2% | ?
C/C(=N/NS(=O)(=O)c1cc(C)ccc1C)c1ccc2c(c1)OCO2 | -1.4 | 11.7µM* | -2.9 | 0.5% | -1.2%
O=C(O)c1cccc(NC(=O)c2cccc(S(=O)(=O)N3CCc4ccccc4C3)c2)c1 | -1.5 | 43.2% | -12.4 | -1.3% | 11.7%
Cc1noc(C)c1COC(=O)C(c1ccccc1)c1ccccc1 | 1.1 | -20.8% | 2.6 | 1.1% | 1.3%
CCOc1cc(CN2CCCC(N3CCN(c4ccc(F)cc4)CC3)C2)ccc1OC (centres undefined) | 5.5 | -34.7% | -6.4 | 1.8% | 1.04µM*
COc1ccc(CCNC(=O)c2cnccn2)cc1 | -5.2 | ? | 2.6 | 3.2% | /
CN(C)c1ccc(C(CNC(=O)c2cccs2)N(C)C)cc1 (centres undefined) | 50.3* | 41.6% | 50.6* | 0.0% | 83.2%
COc1ccc(CS(=O)(=O)CC(C)(O)c2ccccc2Cl)cc1 (centres undefined) | -1.2 | 5.0% | 4.0 | 0.7% | 1.3%
CC(C)[C@H](NC(=O)N1CC(=O)Nc2ccccc21)C(=O)N[C@H](Cc1ccccc1)C(=O)O | -1.1 | -10.8% | -3.0 | -1.4% | ?
CN(CC(=O)Nc1ccc(C(N)=O)cc1)CC(=O)Nc1ccccc1Cl | -4.2 | -17.0% | -3.3 | -1.4% | -4.8%
COc1ccc(-n2nc(C(=O)NCC(=O)NCCCN3CCOCC3)c3ccccc3c2=O)cc1 | -1.4 | 0.0% | -6.3 | 1.3% | 6.5%
CCCCN1C(=O)C(O)(CC(=O)c2ccccc2OC)c2ccccc21 (centres undefined) | -4.5 | -17.6% | -11.6 | 4.6% | 11.5%
COc1ccc(C(=O)n2nc(C)cc2Nc2ccccc2)cc1 | 43.3* | / | 72.3 | 4.3% | 69.6%
Cc1ccc(N=C2NC(=O)/C(=C/c3cccn3C)S2)cc1C | 31.9* | 13.1µM* | 66.4* | 1.3% | ?
COc1cc(NC(=O)c2cc(-c3ccco3)on2)cc(OC)c1OC | 8.4 | ? | 29.6 | -3.0% | -4.9%
Cc1sc(C(=O)Nc2ccc3ccccc3c2)cc1CC(=O)O | 12.2 | -16.8% | 20.0 | 1.6% | 53.4%
CCOc1ccc(C(C)=O)cc1NC(=O)/C=C\C(=O)O | -2.0 | 10.4µM* | -1.6 | 6.9% | 40.1%
Cc1ccc(S(=O)(=O)NCCC(=O)Nc2cccc(Cl)c2)cc1 | -2.1 | 3.6% | -2.8 | 2.3% | -3.2%
COC(=O)c1ccc(COc2ccccc2/C=C(\C#N)C(=O)Nc2c(C)cccc2C)cc1 | -2.6 | 13.1µM* | 26.1 | 7.5% | ?
Oc1ccc2ccccc2c1C=Nc1ccccc1-c1nc2ccccc2[nH]1 | 42.5* | ? | 58.8* | -10.0% | /
O=C(Cc1ccccc1)Nc1cc2c(cc1Cl)OCCCO2 | 59.4* | 112.9% | 75.0* | -0.5% | 66.6%
Cc1nc2ccccc2c2c(N)c3ccccc3n12 | 11.3 | 8.28µM* | 7.4 | 6.6% | ?
NNC(=O)C(Cc1ccc(O)cc1)N1Cc2ccccc2C1=O (centres undefined) | -4.5 | 27.3% | -1.3 | -2.6% | -10.2%
O=C1NCCCC2c3cc(O)c4ccccc4c3OC12N1CCCCC1 (centres undefined) | 11.9 | 19.6% | 20.3 | ? | 8.28µM*
Fc1ccccc1-c1nc2ncccc2o1 | 23.0* | 24.1% | 58.5* | -17.3% | 42.1%
Cc1cc(-c2nnc(SCC(=O)Nc3nc(-c4ccccc4)cs3)o2)no1 | -2.9 | 19.0% | 19.8 | 1.4% | -0.4%

Source: PubChem BioAssay (National Center for Advancing Translational Sciences (NCATS))
